Reference: PubChem BioAssay (NCI)
This is part of a sample that, as a whole, favours compounds with a hit. Of some 83,000 tested, about 20% had one in any assay.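 In brief: 96-well plates, 48 h treatment, single concentration, percent growth endpoint.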 The source made the active and inactive calls. Rule for the calls: active = growth percent below 10; inactive = the rest.

Experiments:
Assay in all cases: NCI-60 one-dose screen, 48 h (100 = growth as untreated, 0 = no growth, -100 = all killed)
[1] = tested on: NCI-H23 lung; details: 10 µM unless noted
[2] = tested on: NCI-H226 lung; details: 10 µM unless noted
[3] = tested on: NCI-H322M lung; details: 10 µM unless noted
[4] = tested on: HOP-62 NSCLC; details: 10 µM unless noted
[5] = tested on: NCI-H460 lung; details: 10 µM unless noted
[6] = tested on: HOP-92 NSCLC; details: 10 µM unless noted
[7] = tested on: NCI-H522 lung; details: 10 µM
[8] = tested on: 786-0 renal; details: 10 µM unless noted
[9] = tested on: COLO 205 colon; details: 10 µM unless noted

Measured: growth

O=C(Nc1ccccc1)P(=O)(O)c1ccccc1
inactive: [1] 94% | [2] 91.2% | [3] 119% | [4] 94.3% | [5] 105% | [6] 78.1% | [7] 102% | [8] 110% | [9] 114%

BrC1CC(Br)c2c1c1c(c3c2C(Br)CC3Br)C(Br)CC1Br (stereo not given)
inactive: [1] 99.7% | [2] 101% | [3] 97.7% | [4] 103% | [5] 93.4% | [6] 89.9% | [7] 84.4% | [8] 116% | [9] 105%

NC(=O)c1cc(Br)cc(Br)c1NS(=O)(=O)c1ccccc1
inactive: [1] 100% | [2] 95.3% | [3] 94.5% | [4] 98% | [5] 102% | [6] 93.6% | [7] 100% | [8] 108% | [9] 101%

CN1CCN(CCCOc2ccc3ncnc(Nc4ccc(OCc5cccc(F)c5)c(Cl)c4)c3c2)CC1
active: [3] -9.88% | [5] -68.9% | [7] -43.4% | [8] -86.6% | [9] -46.5%
inactive: [1] 54.9% | [2] 88.8% | [4] 19.7% | [6] 35%

O=C(COc1cccc(/C=C2\Cc3ccccc3C2=O)c1)c1ccc(Cl)cc1
inactive: [1] 96.1% | [2] 105% | [3] 131% | [4] 98% | [5] 117% | [6] 86.6% | [7] 81.1% | [8] 97.8% | [9] 142%

Cc1ccc(/C=C/C(=O)c2ccc(F)cc2)s1
inactive: [1] 85% | [2] 85.1% | [3] 94.2% | [4] 103% | [5] 80.6% | [6] 64% | [7] 62.8% | [8] 76.7% | [9] 108%

Nc1ccn(C2O[C@H](CO)[C@@H](O)[C@@H]2O)c(=O)n1 (stereo not given in full)
inactive: [1] 28.2% | [2] 34.3% | [3] 62.6% | [4] 26.7% | [6] 53.8% | [7] 68.1% | [8] 10.2% | [9] 57.3%
active: [5] 6.43%

CCN(CC)c1ccc(/C=C/C(=O)c2cccc(NS(C)(=O)=O)c2)cc1
active: [7] 4.67%
inactive: [1] 18.7% | [2] 43.1% | [3] 89% | [4] 42.6% | [5] 42.3% | [6] 19.9% | [8] 32.3% | [9] 62.3%

C#C[C@]1(O)CCC2C3CCc4cc(O)ccc4C3CC[C@@]21C (stereo not given in full)
inactive: [1] 62.4% | [2] 81.3% | [3] 81.4% | [4] 35.4% | [5] 17.5% | [6] 75.3% | [7] 10.6% | [8] 44.3% | [9] 41.1%

O=C(Nc1nc(-c2ccc(Cl)cc2)cs1)c1cc(-c2ccc(Br)cc2)nc2ccc(Cl)cc12
inactive: [1] 33.5% | [2] 71.2% | [3] 92.1% | [4] 37.2% | [5] 108% | [7] 75.3% | [8] 43% | [9] 89.1%
active: [6] 5.28%

C/C=C(/C(=C/C)c1ccc(O)cc1)c1ccc(O)cc1
inactive: [1] 48% | [2] 69.9% | [3] 27.4% | [4] 36% | [5] 20.2% | [6] 58.5% | [7] 55.3% | [8] 39.3% | [9] 73.9%

COc1ccc(C2CC(c3ccc(Nc4ccnc5cc(Cl)ccc45)cc3)=NN2C(C)=O)cc1 (stereo not given)
inactive: [1] 84.3% | [2] 79.2% | [3] 98.8% | [4] 89.4% | [5] 85.4% | [6] 36.5% | [7] 67.3% | [8] 81.2% | [9] 96%

O=C(O)c1ccc(CNS(=O)(=O)c2ccc3ccccc3c2)cc1
inactive: [1] 119% | [2] 100% | [3] 114% | [4] 112% | [5] 120% | [6] 132% | [7] 104% | [8] 106% | [9] 105%

NS(=O)(=O)c1cc(C2(O)NC(=O)c3ccccc32)ccc1Cl (stereo not given)
inactive: [1] 106% | [2] 97.9% | [3] 89.6% | [4] 109% | [5] 111% | [6] 104% | [7] 99.5% | [8] 102% | [9] 103%

CCN(Cc1cccc(S(=O)(=O)[O-])c1)c1ccc(C(=C2C=CC(=[N+](CC)Cc3cccc(S(=O)(=O)O)c3)C=C2)c2ccccc2S(=O)(=O)O)cc1
inactive: [1] 97.3% | [2] 93.8% | [3] 98.1% | [4] 99.3% | [5] 107% | [6] 87.3% | [7] 99.4% | [8] 92.7% | [9] 107%

NS(=O)(=O)c1cc2c(cc1Cl)NC=NS2(=O)=O
inactive: [1] 109% | [2] 99% | [3] 98.5% | [4] 98.5% | [5] 110% | [6] 106% | [7] 91.4% | [8] 98.9% | [9] 110%

O=C(/C=C/c1ccc([N+](=O)[O-])cc1)c1ccc2c3c(cccc13)CC2
inactive: [1] 67.9% | [2] 66.9% | [3] 78.4% | [4] 53.9% | [5] 38.4% | [6] 55% | [7] 70.4% | [8] 83.9% | [9] 49%

O=C(O)C1CCN(S(=O)(=O)c2ccc(-c3ccccc3)cc2)CC1
inactive: [1] 98.3% | [2] 90.6% | [3] 124% | [4] 112% | [5] 112% | [6] 90.8% | [7] 92.9% | [8] 103% | [9] 111%

CSc1nc(N)c2c(n1)N(C)C=NS2(=O)=O
inactive: [1] 105% | [2] 101% | [3] 114% | [4] 123% | [5] 115% | [6] 79.1% | [7] 105% | [8] 108% | [9] 101%

COc1ccc(C(=O)COc2cccc(/C=C3\COc4ccc5ccccc5c4C3=O)c2)cc1
inactive: [1] 59.5% | [2] 72.7% | [3] 147% | [4] 96.5% | [5] 62% | [6] 33.8% | [7] 44.1% | [8] 83% | [9] 123%

c1ccc(N2c3nc4ccccc4cc3Sc3cc4ccccc4nc32)nc1
inactive: [1] 93.7% | [2] 84.9% | [3] 83.6% | [4] 90.8% | [5] 111% | [6] 39% | [7] 98.1% | [8] 92.9% | [9] 141%

COc1ccc2cc(-c3nc4ccccc4[nH]3)c(=O)oc2c1
inactive: [1] 93.1% | [2] 97.5% | [3] 96.3% | [4] 93.9% | [5] 101% | [6] 80.3% | [7] 88.7% | [8] 98% | [9] 119%

CC(C)=CCNc1ncnc2c1ncn2C1OC(COP(=O)(O)O)C(O)C1O (stereo not given)
inactive: [1] 57.8% | [2] 45.7% | [3] 41.1% | [4] 46.1% | [5] 80.3% | [6] 74.5% | [8] 43.3% | [9] 63%
active: [7] 9.55%

Cc1cc(C)c(C(=O)c2cccs2)c(C)c1
inactive: [1] 100% | [2] 99.8% | [3] 106% | [4] 95.2% | [5] 109% | [6] 74.4% | [7] 93.3% | [8] 100% | [9] 103%

CC(C)Sc1nc(Cl)c(C#N)c(-c2ccc(F)cc2)n1
inactive: [1] 100% | [2] 103% | [3] 102% | [4] 109% | [5] 113% | [6] 92.2% | [7] 86.8% | [8] 96.4% | [9] 115%

O=C(/C=C(\Nc1ccccc1)c1ccccc1)c1cn(-c2ccc([N+](=O)[O-])cc2)nn1
inactive: [1] 91.4% | [2] 95.3% | [3] 82.8% | [4] 101% | [5] 91% | [6] 95% | [7] 86.1% | [8] 92.1% | [9] 97.2%

CC[n+]1c(/C=C/c2ccc(N3CCCC3)cc2)cccc1/C=C/c1ccc(N2CCCC2)cc1
active: [1] -67.9% | [2] -65.7% | [3] -86.7% | [4] -54.4% | [5] -84.3% | [6] -73.3% | [7] -83.2% | [8] -82.3% | [9] -83.1%

COc1cccc2c1C(=O)c1c(O)c3c(c(O)c1C2=O)C[C@@](O)(C(C)=O)C[C@@H]3O[C@H]1C[C@H](N)[C@H](O)[C@H](C)O1
active: [1] -67.3% | [2] -33.1% | [3] -19.9% | [4] -50.2% | [5] -3.01% | [6] -28% | [7] -89.3% | [8] -9.97% | [9] -85.8%

O=Cc1ccccc1C(=O)O
inactive: [1] 100% | [2] 100% | [3] 96.7% | [4] 96.7% | [5] 99.5% | [6] 101% | [7] 96.7% | [8] 97.4% | [9] 112%

O=[N+]([O-])c1ccc2[nH]cc(-c3c4ccccc4cc4[nH]c5ccc([N+](=O)[O-])cc5c34)c2c1
active: [5] 4.24% | [8] 1.4%
inactive: [1] 33.1% | [2] 39.5% | [3] 47.3% | [4] 48.5% | [6] 44.7% | [7] 11.3% | [9] 14%
